Reference: the supplement of paper PMC6555819

How the values were obtained:
Experiment in all cases: PBM binding z-score (relative to random genomic background probes); higher = stronger binding; sequences stand for … in GC…GCGATTGACAGCGTAGAATGAAGG
[1] = test system: PPARg:RXRa DBDmut IVT, anti-RXR (DBD mutation: RXRa K156A/R161A, NR concentration 270 nM, RXRa partner concentration 90 nM)
Summary of the method: (§1)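 Probes were double-stranded and carried 34-nt variable regions with direct-repeat seeds, single-nucleotide variants, half-site ablations and random human genomic background sequences, printed on custom Agilent 4×180K protein-binding microarrays. Arrays were incubated 1 h with ligand-free nuclear receptor dimers in PBS pH 7.4, 2% milk, 0.02% Triton X-100, 1 mM DTT, 0.2 mg/mL BSA and 0.4 mg/ml salmon testes DNA. Antibodies against each partner (one per run) detected binding, and scanned fluorescence was regression-normalized. Binding z-scores use the random background probes as reference.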

[2] = test system: PPARg:RXRa IVT, anti-PPARg (NR concentration 270 nM, RXRa partner concentration 90 nM)
Summary of the method: as §1

[3] = test system: PPARg DBDmut:RXRa IVT, anti-PPARg (DBD mutation: PPARg1 K132A/R137A, NR concentration 270 nM, RXRa partner concentration 90 nM)
Summary of the method: as §1

[4] = test system: PPARg DBDmut IVT, anti-PPARg (DBD mutation: PPARg1 K132A/R137A, NR concentration 270 nM)
Summary of the method: as §1

[5] = test system: PPARg homodimer (NR concentration 180 nM)
Summary of the method: as §1

[6] = test system: PXR:RXRa (NR concentration 270 nM, RXRa partner concentration 90 nM)
Summary of the method: as §1

[7] = test system: PXR homodimer (NR concentration 270 nM)
Summary of the method: as §1

[8] = test system: RARa:RXR (NR concentration 270 nM, RXRa partner concentration 90 nM)
Summary of the method: as §1

[9] = test system: RARa homodimer (NR concentration 270 nM)
Summary of the method: as §1

[10] = test system: RARb:RXRa (NR concentration 270 nM, RXRa partner concentration 90 nM)
Summary of the method: as §1

Sequence | PBM binding z-score [1] | PBM binding z-score [2] | PBM binding z-score [3] | PBM binding z-score [4] | PBM binding z-score [5] | PBM binding z-score [6] | PBM binding z-score [7] | PBM binding z-score [8] | PBM binding z-score [9] | PBM binding z-score [10]
CGTCAAAGTTCAAGGTAACATAACAGAAAGCAGC | 0.0346 | 2.06 | 0.987 | 0.494 | 2.78 | 4.26 | 2.87 | 3.65 | 1.23 | 5.13
CGTCCAAGGTCAATCCTAGGTCAGTGAAAGCATT | 3.45 | 4.04 | 0.153 | 0.742 | 6.19 | 5.13 | 0.983 | 6.44 | 1.8 | 5.33
CATACAGGCTCAGCTAGGCCAGAGTAGGGACGGC | -0.65 | -0.492 | 0.0955 | -0.224 | 0.112 | -0.899 | -0.356 | -0.727 | -0.19 | -0.283
GCTAGCAGGCCATTTGGGTCACTCATTGACGGGC | 1.91 | 1.84 | -1.26 | -0.505 | -0.295 | 0.252 | -0.137 | 0.652 | -0.74 | 1.26
CAAATTAGGTCACCGGAAGGTCAAAGTCCGCATG | 8.26 | 8.72 | 5.54 | 4.55 | 7.17 | 6.18 | 1.78 | 7.5 | 2.54 | 5.54
CAAACTAGGTCAAGATCAAAGTCGGTTTGTGCCA | 8.24 | 8.61 | 5.86 | 4.95 | 2.34 | 1.31 | -0.0944 | 2.05 | 0.622 | 4.02
CGTCAAAGTTCAAGGTAACTTAACAGAAAGCAGC | 0.535 | 1.52 | 0.657 | 0.0202 | 2.33 | 3.79 | 2.37 | 3.17 | 1.69 | 4.89
GCGACTGGGGCGTCAGCAGGTTACCATAACTTAA | 0.993 | 0.504 | -1.26 | -0.889 | -0.668 | -0.181 | -0.71 | 0.206 | -1.15 | 0.327
ATCTCTAGGTAACAACTTCAGTGAAAGAGAGGAC | 3.07 | 2.74 | 1.64 | 1.45 | 0.774 | 0.286 | 0.641 | 0.537 | 0.713 | 0.586
CGAACCAGGTCAGAACAGGACAGTGAAGGATGAT | 3.56 | 3.58 | 0.325 | -0.243 | 1.16 | 1.66 | -0.119 | 1.4 | 0.21 | 3.05
TTACTAAGGTGAGCTGAGGTCGTTGATCCAACTC | 2.04 | 2.66 | 0.501 | 0.0653 | 0.306 | 5.17 | 0.515 | 2.16 | -0.407 | 2.07
CCAGACAGGTGAAAGGTTACTCAGTCTGGTACGC | 1.76 | 3.47 | -0.162 | 0.368 | 1.65 | 2.74 | 0.256 | 4.24 | 0.58 | 2.22
ATATGTAGGGTAGCTGGGGTCATTCAGACTAGGC | 5.27 | 5.46 | 1.65 | 3.4 | 2.54 | 6.03 | 3.77 | 5.97 | 0.388 | 2.87
AGAATGAGGTTACCAAAGATCAGGCAAACGCTTG | 3.6 | 3.49 | 0.423 | 0.272 | 0.661 | 1.24 | -0.362 | 2.11 | -0.358 | 2
TCTTGTAGATCAACAGGAGGATAAGAAAGATCGA | 1.64 | 0.232 | 0.62 | 0.57 | 0.00545 | 0.187 | 0.0396 | 0.295 | -0.0742 | -0.284
CCAGACAGGTGAGAAGGTAACTCCGCCTCGATTA | 1.06 | 0.448 | -0.414 | -1.08 | 0.567 | -0.515 | -0.154 | 0.0222 | 0.152 | 0.539
CCTACTGTGCCAAAAAGGTCATTGATGCCGATAA | 3.31 | 3.57 | 0.316 | 0.475 | 3.9 | 4.76 | 2.5 | 5.24 | 2.59 | 3.99
AGAACGAGAGCACGCTGAGTTGATAGCAGAGTAG | 0.0563 | -0.2 | -0.0826 | -0.875 | -0.952 | -0.515 | -0.415 | -0.666 | -1.23 | -0.39
GCAGCTAGGTCAGGTTGGTCAGCTAACGGGTACG | 2.64 | 2.05 | -0.736 | -1.04 | 0.817 | -0.0764 | -0.615 | 0.573 | 0.479 | 3.28
AGAATGAGGTTAAGATCACGGAAACAGAATACAT | 3.1 | 2.73 | 1.28 | 0.711 | 1.19 | 1.28 | 0.346 | 2.31 | 0.826 | 2.24
GGAACGATGGCAAGTTGATAGCAGAGTTTGATGG | 0.0538 | -0.751 | -1.07 | -0.527 | -1.16 | -0.323 | -0.221 | -0.504 | -0.494 | -0.496
GCTGCTAGGTCAACTGATGGTAAGCTAAAGCTCG | 5.03 | 3.79 | -0.843 | -0.572 | 1.33 | 1.29 | -0.824 | 2.02 | 0.282 | 4.06
TCTTATAGATCAAGCAGGTTAAGAAAGCCTGAGT | 2.41 | 0.395 | 0.287 | 0.665 | 0.243 | 0.691 | 0.364 | 0.658 | 0.426 | 0.33
CCTATTAGTTGACCATAAGGGCAACCAAAGCTCG | 0.357 | 0.63 | 0.3 | 0.552 | 1.72 | 1.18 | 1 | 1.47 | 2.44 | 1.62
